The target in assay [1] is human Thyroid Receptor alpha (THRa1), THRA (gene 7067) (UniProt P10827). The experiment in a line: ATG_THRa1_TRANS: Attagene TRANS-FACTORIAL HepG2 Assay for human Thyroid Receptor alpha (THRa1) (AID 2283014). The method, boiled down: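 HepG2 cells transiently transfected with chimeric NR-Gal4 and GAL4-UAS reporter units, dosed 24 h. Reporter mRNA quantified by RT-PCR, fluorescent labeling, HpaI digestion and capillary electrophoresis; gain-of-signal fit versus DMSO.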

Assay [2] in a line: CCTE_Harrill_HTTr_Apoptosis_MCF7: CCTE's 6-hour Apoptosis Assessment for the High-Throughput Transcriptomics (HTTr) Platform, in MCF-7 cells cultured in DMEM + 10% fetal bovine serum, Harrill Lab (AID 2284011; active = hit-call score of the fitted dose curve at least 0.9, where 1 is the maximum; inactive = score below 0.9). The method in brief:
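MCF-7 cells in DMEM + 10% FBS exposed 6 h to chemicals over an eight-point dilution series. Caspase-3/7 activation imaged by high-content CellEvent Green staining; fitted bidirectionally versus DMSO.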

Assay [3] can be described thus: CCTE_Harrill_HTTr_CellCount_MCF7: CCTE's Cell Proliferation Assessment for the High-Throughput Transcriptomics (HTTr) Platform, Harrill Lab (AID 2284012).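 Note: cells exposed to compound for six hours; intended direction is loss of nuclei count meaning fewer cells.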 The method, boiled down: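 Chemicals in eight-point dilution series are added to MCF-7 cells for six hours, nuclei are stained with Hoechst and imaged, and per-well nuclei counts are fitted in both directions relative to DMSO controls.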

Assay [4] has as its target Steroid hormone receptor ERR1 (Homo sapiens) (UniProt P11474). The experiment in a line: ATG_ERRa_TRANS: Attagene TRANS-FACTORIAL HepG2 Assay for human Estrogen-Related Receptor alpha (ERRa) (AID 2282971). The conditions noted are these: HepG2 Attagene TRANS reporter, ERRa transactivation. The method, boiled down:
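HepG2 cells transiently transfected with GAL4-UAS reporter units and chimeric NR-Gal4 constructs; after 24 hour compound incubation, reporter mRNA quantified by RT-PCR, fluorescent labelling and capillary electrophoresis, gain of signal versus DMSO.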

The target in assay [5] is Estrogen-related receptor gamma (Homo sapiens) (UniProt P62508). Briefly: ATG_ERRg_TRANS: Attagene TRANS-FACTORIAL HepG2 Assay for human Estrogen-Related Receptor gamma (ERRg) (AID 2282977).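 Note: hits increase reporter signal over DMSO so potencies reflect activators.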 The note with it: HepG2 Attagene TRANS reporter, ERRg transactivation. The method in brief:
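Transfect HepG2 with multiple GAL4-UAS reporter transcription units; dose chemicals 24 h; isolate RNA, reverse-transcribe with oligo(dT), PCR-amplify, label with 6-FAM, digest with HpaI; size fragments by capillary electrophoresis. DMSO serves as negative control.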

Assay [6] deals with Estrogen receptor beta (Homo sapiens) (UniProt Q92731). Briefly: OT_ER_ERbERb_0480: Odyssey Thera (OT) 8-hour HEK293T Protein-Complementation Assay for Estrogen Receptor-beta/-beta Homodimer (AID 2283357).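 Note: active means signal gain over DMSO baseline.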 The method, boiled down:
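Readout: increase in mean fluorescence intensity (nucleus for agonists; nucleus plus cytoplasm for antagonists) relative to DMSO, from a reporter-fragment complementation of human ER-beta LBD homodimer in HEK293T cells dosed 8 hours.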

The target is the same in assay [7]. The experiment in a line: OT_ER_ERbERb_1440: Odyssey Thera (OT) 24-hour HEK293T Protein-Complementation Assay for Estrogen Receptor-beta/-beta Homodimer (AID 2283380).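 Note: fluorescence gain from ER beta LBD homodimer complementation read by laser scanning cytometry; scored as signal increase over DMSO baseline for both agonists and antagonists.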 The method, boiled down: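 HEK293T cells stably expressing human ER-beta LBD (aa 310-547) PCA homodimer pair, dosed 24 h; formaldehyde-fixed, Draq5-stained. Readout: increase in nuclear (agonist) or nuclear plus cytoplasmic (antagonist) fluorescence intensity versus DMSO, gain-of-signal fitting.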

The target of assay [8] is Retinoic acid receptor RXR-alpha (Homo sapiens) (UniProt P19793). Briefly: OT_NURR1_NURR1RXRa_1440: Odyssey Thera (OT) 24-hour HEK293T Protein Complementation Assay for Nurr1/retinoid X receptor (RXR) (AID 2283386). The method, boiled down: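 Interaction of Nurr1 with RXRα brings fused reporter fragments together in human HEK293T cells, restoring a functional reporter. Fluorescence intensity is measured 24 h after chemical treatment, and values are analysed in the positive direction against DMSO.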
Sequence of Retinoic acid receptor RXR-alpha (Homo sapiens) (P19793 whole entry, looked up, the tested form may be a part): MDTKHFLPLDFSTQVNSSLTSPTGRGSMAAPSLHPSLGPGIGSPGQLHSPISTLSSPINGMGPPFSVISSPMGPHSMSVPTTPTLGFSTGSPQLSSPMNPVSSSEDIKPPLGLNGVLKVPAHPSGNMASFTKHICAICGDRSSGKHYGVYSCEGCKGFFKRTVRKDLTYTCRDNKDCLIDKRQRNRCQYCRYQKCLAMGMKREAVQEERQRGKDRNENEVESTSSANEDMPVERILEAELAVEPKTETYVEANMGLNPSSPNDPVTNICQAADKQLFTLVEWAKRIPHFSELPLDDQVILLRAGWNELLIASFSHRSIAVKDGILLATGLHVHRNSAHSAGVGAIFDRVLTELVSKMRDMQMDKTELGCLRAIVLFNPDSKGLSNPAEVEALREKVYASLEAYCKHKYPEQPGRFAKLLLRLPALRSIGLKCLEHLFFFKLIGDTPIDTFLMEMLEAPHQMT

Assay [9] concerns the target Peroxisome proliferator-activated receptor gamma (Homo sapiens) (UniProt P37231). The experiment in a line: OT_PPARg_PPARgSRC1_1440: Odyssey Thera (OT) 24-hour Protein-Complementation Assay for Peroxisome Proliferator-activated Receptor Gamma/ SRC-1 Co-activator (AID 2283388). The method, boiled down:
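HEK293T transiently transfected with PPARg/SRC-1 split-Venus YFP fusions 48 h before dosing, then treated 24 h at 37C. Fixed cells imaged; nuclear/cytoplasmic 488 nm fluorescence ratio, gain of signal versus DMSO.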

The nature of assay [10]: ACEA_AR_antagonist_AUC_viability: ACEA Biosciences xCELLigence Real-Time Cell Analysis on Androgen Receptor Antagonism for Viability (AID 2283776).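 Note: 22Rv1 human prostate cancer cells growing on impedance electrode plates; hits lower the growth signal relative to DMSO meaning cytotoxicity.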 The method in brief: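 Real-time electrical impedance tracks 22Rv1 proliferation after continuous compound exposure (top 100 uM final, 1:4 steps, 8 concentrations). The 80 h area-under-curve serves as the cytotoxicity readout relative to DMSO.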

The target of assay [11] is Bile acid receptor (Homo sapiens) (UniProt Q96RI1). Briefly: ATG_FXR_TRANS: Attagene TRANS-FACTORIAL HepG2 Assay for Farnesoid X Receptor (FXR) (AID 2282979).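 Note: hits raise reporter mRNA above DMSO so AC50 marks FXR activation.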 The note with it: HepG2 Attagene TRANS FXR-GAL4 reporter transcription. The method in brief: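 HepG2 cells were transiently transfected with GAL4-UAS reporters driven by chimeric NR-Gal4 proteins and dosed for 24 h. Reporter mRNA was quantified by RT-PCR, fluorescent labelling, HpaI digestion and capillary electrophoresis, with gain of signal scored versus DMSO.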
Sequence of Bile acid receptor (Homo sapiens) (Q96RI1 whole entry, looked up, the tested form may be a part): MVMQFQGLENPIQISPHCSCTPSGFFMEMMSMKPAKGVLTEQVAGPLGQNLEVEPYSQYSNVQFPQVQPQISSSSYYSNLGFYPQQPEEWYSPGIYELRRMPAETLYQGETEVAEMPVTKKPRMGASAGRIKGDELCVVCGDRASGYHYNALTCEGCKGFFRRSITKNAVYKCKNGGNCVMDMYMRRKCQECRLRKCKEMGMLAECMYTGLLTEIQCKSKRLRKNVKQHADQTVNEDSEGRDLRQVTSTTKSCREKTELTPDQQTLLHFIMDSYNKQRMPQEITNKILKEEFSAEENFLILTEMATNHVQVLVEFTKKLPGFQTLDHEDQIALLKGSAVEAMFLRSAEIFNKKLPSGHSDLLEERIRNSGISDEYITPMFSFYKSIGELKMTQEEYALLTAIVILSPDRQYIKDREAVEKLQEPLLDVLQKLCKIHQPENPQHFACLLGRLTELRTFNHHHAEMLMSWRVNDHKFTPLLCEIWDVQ

For assay [12], the target named is Retinoic acid receptor RXR-alpha (Homo sapiens) (UniProt P19793). Briefly: OT_NURR1_NURR1RXRa_0480: Odyssey Thera (OT) 8-hour HEK293T Protein Complementation Assay for Nurr1/retinoid X receptor (RXR) (AID 2283385). The method in brief:
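8 h compound exposure, HEK293T; Nurr1/RXRα fragment complementation; fluorescence intensity; positive fitting direction vs DMSO baseline.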

Assay [13] can be described thus: ACEA_AR_agonist_AUC_viability: ACEA Biosciences xCELLigence Real-Time Cell Analysis on Androgen Receptor Agonism for Viability (AID 2283775).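 For AC50: viability read 80 hours after compound addition.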 The method in brief: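 Real-time impedance tracking of 22Rv1 growth, readings every 5 min for 5 h then hourly; area-under-curve viability endpoint at 80 hours, relative to DMSO. Compounds at eight concentrations, 1:4 steps, top 100 uM, n = 2.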

Assay [14] can be described thus: ATG_ERE_CIS: Attagene CIS-FACTORIAL HepG2 Assay for Estrogen Response Element (ERE) (AID 2282940; active = hit-call score of the fitted dose curve at least 0.9, where 1 is the maximum; inactive = score below 0.9). The conditions noted are these: HepG2 ERE cis-reporter, Attagene RNA transcript; actives raise or lower the signal. The method, boiled down: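 Cells used were human hepatoma HepG2, transfected with multiple reporter transcription units under cis-regulatory promoters. Reporter mRNA, read 24 h post-dosing via fluorescent RT-PCR products on capillary electrophoresis, was fitted bidirectionally relative to DMSO.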

Assay [15] deals with Estrogen receptor (Homo sapiens) (UniProt P03372). The experiment in a line: ATG_ERa_TRANS: Attagene TRANS-FACTORIAL HepG2 Assay for human Estrogen Receptor alpha (ERa) (AID 2282970). The conditions noted are these: HepG2 Attagene TRANS ERa GAL4 reporter, mRNA. The method, boiled down: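 HepG2 cells transiently transfected with multiplexed GAL4-UAS reporter units read out chimeric NR-Gal4 activity. After 24 h compound exposure, reporter mRNA was quantified by RT-PCR, 6-FAM labeling, HpaI digestion and capillary electrophoresis, relative to DMSO.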
Sequence of Estrogen receptor (Homo sapiens) (P03372 whole entry, looked up, the tested form may be a part): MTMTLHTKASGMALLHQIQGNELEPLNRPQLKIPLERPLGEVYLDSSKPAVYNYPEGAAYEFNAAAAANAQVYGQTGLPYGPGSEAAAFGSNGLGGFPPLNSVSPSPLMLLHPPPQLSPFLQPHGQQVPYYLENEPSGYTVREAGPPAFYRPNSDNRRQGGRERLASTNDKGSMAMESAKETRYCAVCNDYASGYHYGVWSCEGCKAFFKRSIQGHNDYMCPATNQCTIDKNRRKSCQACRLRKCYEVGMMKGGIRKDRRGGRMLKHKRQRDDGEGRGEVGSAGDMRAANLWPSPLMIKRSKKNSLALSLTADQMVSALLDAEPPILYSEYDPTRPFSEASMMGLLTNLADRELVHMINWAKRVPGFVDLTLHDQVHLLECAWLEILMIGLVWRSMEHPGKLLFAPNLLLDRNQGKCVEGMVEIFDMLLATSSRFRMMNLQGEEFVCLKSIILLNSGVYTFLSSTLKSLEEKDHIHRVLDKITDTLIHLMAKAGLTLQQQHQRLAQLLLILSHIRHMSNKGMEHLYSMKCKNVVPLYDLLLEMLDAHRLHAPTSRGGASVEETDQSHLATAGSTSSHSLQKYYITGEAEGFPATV

The nature of assay [16]: BSK_3C_uPAR: BioMAP Diversity Plus: 3C Assay for Urokinase-type plasminogen activator receptor (uPAR) Biomarker Activity (AID 2282998; active = hit-call score of the fitted dose curve at least 0.9, where 1 is the maximum; inactive = score below 0.9). The note with it: BioMAP 3C HUVEC, uPAR biomarker ELISA; actives raise or lower the signal. The method, boiled down:
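Dose primary human umbilical vein endothelial cells, incubate 24 h, measure cell-surface uPAR by ELISA, then fit the signal in both directions against the DMSO negative control.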
For orientation: In an ELISA, binding on a coated surface is turned into a signal by an enzyme label.

Assay [17] is described as follows: BSK_4H_Eotaxin3: BioMAP Diversity Plus: 4H Assay for Eotaxin 3 Biomarker Activity (AID 2283000; active = hit-call score of the fitted dose curve at least 0.9, where 1 is the maximum; inactive = score below 0.9;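 for outcome: CCL26 protein level quantified by ELISA in parallel with SRB cytotoxicity check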). The conditions noted are these: primary human endothelial cells (HUVEC); actives raise or lower the signal. The method, boiled down: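 Eotaxin-3 (CCL26) levels were measured by ELISA in HUVEC primary cultures 24 h post-dosing. Gain or loss of signal was fitted in both directions, with DMSO serving as baseline and negative control.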

Read-out in assay [18]: Intercellular Adhesion Molecule 1 (ICAM1), ICAM1 (gene 3383)
The experiment in a line: BSK_3C_ICAM1: BioMAP Diversity Plus: 3C Assay for Intercellular Adhesion Molecule 1 (ICAM1) Biomarker Activity (AID 2283003; active = hit-call score of the fitted dose curve at least 0.9, where 1 is the maximum; inactive = score below 0.9). The note with it: primary human endothelial cells (HUVEC); actives raise or lower the signal. The method in brief:
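ICAM-1 levels measured by ELISA after HUVEC cultures in the 3C system had been dosed for 24 h. Gain or loss of signal relative to DMSO was fitted in both directions.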

Read-out in assay [19]: Monocyte Chemoattractant Protein-1 (MCP1), CCL2 (gene 6347)
The experiment in a line: BSK_4H_MCP1: BioMAP Diversity Plus: 4H Assay for Monocyte Chemoattractant Protein-1 (MCP1) Biomarker Activity (AID 2283018; active = hit-call score of the fitted dose curve at least 0.9, where 1 is the maximum; inactive = score below 0.9). The note with it: primary human endothelial cells (HUVEC); actives raise or lower the signal. The method in brief: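 ELISA read-out of MCP-1 from human vascular endothelial primary cells taken at 24 hours after compound exposure. Activity was fitted in both directions relative to DMSO, which served as negative control.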

Read-out in assay [20]: Thrombomodulin, THBD (gene 7056)
Briefly: BSK_CASM3C_Thrombomodulin: BioMAP Diversity Plus: CASM3C Assay for Thrombomodulin Biomarker Activity (AID 2283051; active = hit-call score of the fitted dose curve at least 0.9, where 1 is the maximum; inactive = score below 0.9;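 note: thrombomodulin protein level measured by ELISA 24 h after dosing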). The conditions noted are these: primary human coronary artery smooth muscle cells; actives raise or lower the signal.

Results filed as inconclusive are left out. The source holds several records for some structures; these can differ, active in one and inactive in another. Activity calls are given as the source filed them. Rule for the calls, unless noted: active = hit-call score of the fitted dose curve at least 0.9, where 1 is the maximum; inconclusive = response in the unintended direction; inactive = score below 0.9.

By AC50 is commonly meant the concentration giving half of the maximal activity seen.

Sequence of human Thyroid Receptor alpha (THRa1), THRA (gene 7067) (P10827 whole entry, looked up, the tested form may be a part): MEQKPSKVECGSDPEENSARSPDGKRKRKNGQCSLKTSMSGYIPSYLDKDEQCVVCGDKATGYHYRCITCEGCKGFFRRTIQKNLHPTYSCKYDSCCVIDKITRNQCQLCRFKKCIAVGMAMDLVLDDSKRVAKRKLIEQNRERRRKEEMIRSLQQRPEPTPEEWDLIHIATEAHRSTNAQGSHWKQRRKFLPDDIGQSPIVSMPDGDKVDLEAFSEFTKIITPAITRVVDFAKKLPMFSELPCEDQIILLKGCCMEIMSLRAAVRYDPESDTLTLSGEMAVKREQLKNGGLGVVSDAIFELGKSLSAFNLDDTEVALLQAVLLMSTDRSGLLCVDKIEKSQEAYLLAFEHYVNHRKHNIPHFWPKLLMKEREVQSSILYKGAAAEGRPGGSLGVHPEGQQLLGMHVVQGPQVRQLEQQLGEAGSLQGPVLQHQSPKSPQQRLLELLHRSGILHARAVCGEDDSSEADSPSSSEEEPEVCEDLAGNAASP
Sequence of Peroxisome proliferator-activated receptor gamma (Homo sapiens) (P37231 whole entry, looked up, the tested form may be a part): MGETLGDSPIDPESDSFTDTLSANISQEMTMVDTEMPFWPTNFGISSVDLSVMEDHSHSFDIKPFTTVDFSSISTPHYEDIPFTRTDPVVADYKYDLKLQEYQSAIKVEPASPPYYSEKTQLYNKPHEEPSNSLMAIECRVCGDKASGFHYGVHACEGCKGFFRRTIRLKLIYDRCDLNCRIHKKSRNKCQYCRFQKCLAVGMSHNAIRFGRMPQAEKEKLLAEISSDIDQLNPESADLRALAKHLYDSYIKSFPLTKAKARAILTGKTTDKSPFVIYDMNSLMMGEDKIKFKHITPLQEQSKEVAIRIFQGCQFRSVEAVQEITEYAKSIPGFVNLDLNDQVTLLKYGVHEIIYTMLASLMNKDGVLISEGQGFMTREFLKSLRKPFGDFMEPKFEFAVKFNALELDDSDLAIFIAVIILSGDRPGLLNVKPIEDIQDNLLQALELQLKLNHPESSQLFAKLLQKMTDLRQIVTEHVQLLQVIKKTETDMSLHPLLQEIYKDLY
Sequence of Steroid hormone receptor ERR1 (Homo sapiens) (P11474 whole entry, looked up, the tested form may be a part): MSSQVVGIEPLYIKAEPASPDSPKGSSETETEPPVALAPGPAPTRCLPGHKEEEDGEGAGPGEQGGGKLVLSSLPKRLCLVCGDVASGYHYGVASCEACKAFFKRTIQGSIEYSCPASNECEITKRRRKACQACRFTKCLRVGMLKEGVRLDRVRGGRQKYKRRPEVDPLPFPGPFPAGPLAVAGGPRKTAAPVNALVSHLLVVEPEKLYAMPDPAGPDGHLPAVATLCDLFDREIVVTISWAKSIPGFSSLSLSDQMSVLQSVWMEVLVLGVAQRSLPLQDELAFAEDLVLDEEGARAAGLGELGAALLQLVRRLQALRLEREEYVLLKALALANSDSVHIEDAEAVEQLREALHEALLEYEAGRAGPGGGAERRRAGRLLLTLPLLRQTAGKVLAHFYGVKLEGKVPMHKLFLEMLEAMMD
Sequence of Estrogen-related receptor gamma (Homo sapiens) (P62508 whole entry, looked up, the tested form may be a part): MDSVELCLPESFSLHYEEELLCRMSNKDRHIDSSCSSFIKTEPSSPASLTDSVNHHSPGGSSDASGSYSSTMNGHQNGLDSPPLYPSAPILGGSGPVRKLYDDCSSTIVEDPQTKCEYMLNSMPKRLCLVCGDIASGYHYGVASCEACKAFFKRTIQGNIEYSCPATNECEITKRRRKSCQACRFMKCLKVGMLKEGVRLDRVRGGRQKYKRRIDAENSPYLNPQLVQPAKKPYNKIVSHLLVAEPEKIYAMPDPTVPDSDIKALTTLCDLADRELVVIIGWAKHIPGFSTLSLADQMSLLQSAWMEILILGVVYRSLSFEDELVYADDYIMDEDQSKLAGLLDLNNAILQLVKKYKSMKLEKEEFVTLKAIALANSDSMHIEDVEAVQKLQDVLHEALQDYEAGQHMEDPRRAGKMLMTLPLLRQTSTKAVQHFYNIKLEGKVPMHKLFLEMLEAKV
Sequence of Estrogen receptor beta (Homo sapiens) (Q92731 whole entry, looked up, the tested form may be a part): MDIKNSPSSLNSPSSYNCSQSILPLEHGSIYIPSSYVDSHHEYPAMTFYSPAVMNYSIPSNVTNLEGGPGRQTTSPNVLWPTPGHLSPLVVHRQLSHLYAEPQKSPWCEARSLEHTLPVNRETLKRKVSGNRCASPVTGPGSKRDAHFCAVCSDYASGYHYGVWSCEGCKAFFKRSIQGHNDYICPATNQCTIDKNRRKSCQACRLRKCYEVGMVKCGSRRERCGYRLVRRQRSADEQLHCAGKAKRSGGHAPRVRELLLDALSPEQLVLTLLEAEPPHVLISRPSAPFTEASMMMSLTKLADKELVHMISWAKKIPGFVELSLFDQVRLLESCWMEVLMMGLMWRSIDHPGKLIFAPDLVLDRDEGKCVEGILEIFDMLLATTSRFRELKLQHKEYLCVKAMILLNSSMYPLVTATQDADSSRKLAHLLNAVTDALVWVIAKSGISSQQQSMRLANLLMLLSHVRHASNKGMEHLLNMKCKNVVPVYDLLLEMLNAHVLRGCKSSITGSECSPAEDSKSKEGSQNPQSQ

Turning to `CN1C(=O)CCS(=O)(=O)C1c1ccc(Cl)cc1` (centres undefined), the compound was called inactive in assay [1], in [2] and in assay [3].
As for `Nc1ccccc1C(=O)OCCc1ccccc1`, the result in assay [4] and in [5] was inactive.
As to `CC[N+](=O)[O-]`, the compound was classed as inactive in [1], in assay [6], in assay [7], in assay [8], in [9] and in assay [10].
Regarding `Nc1ccc([N+](=O)[O-])cc1N`, the compound was classed as inactive in assay [4] and in assay [5].
Consider `CC(Cc1ccc(C(C)(C)C)cc1)CN1C[C@@H](C)O[C@@H](C)C1` (some centres undefined), for which the compound was classed as inactive in [4], in assay [5], in [11], in assay [1], in assay [6] and in assay [7]. Also, the compound was classed as inactive in assay [9], in [13] and in assay [10]. Also, the AC50 in assay [12] was 66.8 µM (active); in assay [8], 81 µM (active).
For `[Cl][Sb]([Cl])[Cl]`, the compound was called inactive in assay [1] and in assay [3].
In the case of `CCNCC`, the outcome in [4] and in assay [5] was inactive.
On to `O=c1c2ccccc2c(=O)c2c1cc(Cl)c1[nH]c3c([nH]c12)c(Cl)cc1c(=O)c2ccccc2c(=O)c13`, for which the result in assay [14], in [15], in [5], in [11], in assay [16] and in assay [18] was inactive. Also, in [19], the result was inactive. Also, the AC50 was 24.8 µM (active) in [17] and 6 µM (active) in assay [20].
Turning to `CCCCCCC1CCOC1=O` (centres undefined), the compound was called inactive in assay [4] and in assay [5].
As for `O=S(=O)(c1ccccc1)c1ccccc1`, the result in assay [4], in assay [5], in [16], in assay [17], in [18] and in [1] was inactive. Moreover, the outcome in assay [19], in assay [20] and in assay [3] was inactive.
As for `SCc1ccco1`, in [14], the outcome was inactive. The AC50 in assay [15] is 54.1 µM (active).
As for `CC1CCCC1.[C-]#[O+].[C-]#[O+].[C-]#[O+].[Mn]`, the call in assay [1], in assay [12], in assay [8], in [9] and in assay [13] was inactive.
`[CH3][Sn]([CH3])([Cl])[Cl]`: the call in assay [4], in assay [5], in assay [12], in [9], in assay [13] and in [10] was inactive. In addition, in assay [8], the concentration at half-maximal activity (AC50) is 82.1 µM (active).
`CC(C)[C@@H](C(=O)O[C@@H](C#N)c1cccc(Oc2ccccc2)c1)c1ccc(Cl)cc1`: the compound was called inactive in [6], in assay [7], in [9], in assay [13], in assay [10] and in [3]. Besides, the AC50 is 41.6 µM (active) in assay [13] and 50 µM (active) in [10].
For `CCOC(=O)NC(=S)Nc1ccccc1NC(=S)NC(=O)OCC`, the compound was called inactive in assay [4], in [5], in assay [1], in [6], in assay [7] and in assay [9]. For the same compound, the outcome in assay [2] and in assay [3] was inactive. The AC50 in assay [10] was 4.35 µM (active).

The record behind these values is PubChem BioAssay (EPA / NIEHS).
